# Results: PubChem BioAssay (NCI)
# About 83,000 compounds went through this panel and 20% of them were active in at least one assay; those are over-represented in the sample as a whole.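 Activity criterion: percent growth below 10, measured after cells in 96-well plates were exposed to a single compound concentration for 48 hours.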 Active and inactive are the calls of the source.
# System: OVCAR-4 ovarian
# Test: NCI-60 one-dose screen, 48 h (100 = growth as untreated, 0 = no growth, -100 = all killed)
# Details: 10 µM unless noted
# Protocol: Growth inhibition of the OVCAR-4 human tumor cell line is measured as a screen for anti-cancer activity. Cells are grown in 96 well plates and exposed to the test compound for 48 hours. Compounds are tested at a single concentration, which is 10^-5 M for most compounds. The reported endpoint is percent growth (GI% or GIPRCNT), where numbers from 0 - 100% represent growth inhibition, and numbers from -100% - 0 represent cell death. For example, a value of 40 represents 60% growth inhibition. A value of 0 means no net growth occurred over the course of the experiment. A value of -40 indicates 40% of cells at the beginning of the experiment died by the end of the experiment. A value of -100 means all cells are dead at the end of the experiment.
# NCI-60 Human Tumor Cell Lines Screen was performed using the standard one-dose NCI protocol, which is described in more detail at https://dtp.cancer.gov/discovery_development/nci-60/default.htm.
# Compounds with GIPRCNT values below 10 were considered active. Activity score was based on GIPRCNT using the following formula: […]
# Score is 0 for GIPRCNT values of 100 or above, 50 for GIPRCNT values of 0, and 100 for GIPRCNT values of -100.
row,Structure (SMILES),growth
1,CC(=O)NC(C)(C)C(=O)N[C@@H](C)C(=O)NC(C)(C)C(=O)N[C@@H](C)C(=O)NC(C)(C)C(=O)N[C@@H](C)C(=O)N[C@@H](CCC(N)=O)C(=O)NC(C)(C)C(=O)N[C@H](C(=O)NC(C)(C)C(=O)NCC(=O)N[C@@H](CC(C)C)C(=O)NC(C)(C)C(=O)N1CCC[C@H]1C(=O)N[C@H](C(=O)NC(C)(C)C(=O)NC(C)(C)C(=O)N[C@@H](CCC(N)=O)C(=O)N[C@@H](CCC(N)=O)C(=O)N[C@H](CO)CC1CCCCC1)C(C)C)C(C)C,23.8% [5 µM] (inactive)
2,C#CCOc1ccc(C(Nc2cc(Cl)ccc2Cl)c2nnnn2C2CCCCC2)cc1 (stereo not given),93.3% (inactive)
3,CCCCCCNC(=O)Oc1ccc(/C(=C(\C)c2ccc(Cl)cc2)c2ccc(OCCN(C)C)cc2)cc1,74.5% (inactive)
4,O=C(CSc1ccc(-c2nc3ccccc3[nH]2)cn1)N1CCN(c2ccccc2F)CC1,24.2% (inactive)
5,CC(C)(C)n1nnnc1C(Nc1nccs1)c1cc2cccc3ccc4cccc1c4c32 (stereo not given),95.3% (inactive)
6,C/C(=C(/c1ccc(O)cc1)c1ccc(OCCN(C)C)cc1)c1ccc(Cl)cc1,66.9% (inactive)
7,C=CCn1c(SCC(=O)Nc2cccc(C(=O)/C=C/c3ccccc3)c2)nc2ccccc2c1=O,88% (inactive)
8,O=c1c2c(O)cccc2oc2c3c(cc(O)c12)O[C@H]1OC=C[C@@H]31,94.5% (inactive)
9,CCN1CCN(Cc2ccc(C(=O)Nc3nc4ccc(Oc5ccnc(C(=O)NC)c5)cc4s3)cc2C(F)(F)F)CC1,61% (inactive)
10,Nc1ccc(-c2nnc(SCc3ccc(O)c4ncccc34)o2)cc1,-1.57% (active)
11,CCN1C(=O)N(CC)C2SC(N/N=C/c3cccs3)=NC21 (stereo not given),62.5% (inactive)
12,COc1cc(/C=C/C(=O)c2ccc(NC(=O)CSc3nnc(-c4ccc5nc(-c6ccccc6)[nH]c5c4)o3)cc2)cc(OC)c1OC,99.5% (inactive)
13,Oc1ccc(CSc2nnc(-c3ccc(Oc4ccccc4)cc3)o2)c2cccnc12,-36.5% (active)
14,O=C(CN1C(=O)S/C(=C\c2ccccc2)C1=O)Nc1ccc(C(=O)/C=C/c2cc3ccccc3nc2Cl)cc1,41.9% (inactive)
15,O=C(/C=C1\C=CN(CCCCF)c2ccccc21)n1ccc2ccccc21,85.4% (inactive)
16,O=C1c2c(c3c4cccnc4[nH]c3c3ccc4ccccc4c23)C(=O)N1CCN1CCCCC1,95.2% (inactive)
17,C#CCOc1ccc(C(Nc2ccc(Cl)cc2)c2nnnn2C2CCCCC2)cc1 (stereo not given),82.6% (inactive)
18,COc1cc(/C=N/n2cnc3oc(-c4ccccc4)cc3c2=N)cc(CN2CCN(C)CC2)c1O,97.7% (inactive)
19,c1ccc(-c2n(Cc3ccc4ccccc4c3)c3c4ccccc4c4ccccc4c3[n+]2Cc2ccc3ccccc3c2)cc1,-73.4% (active)
20,COc1cc(/C=N/Nc2ccnc3cc(Cl)ccc23)cc(OC)c1O,-50.2% (active)

row,Structure (SMILES),growth
1,CCOC(=O)c1nn(-c2ccccc2)c(=O)c2c(N)c(C#N)c(-c3cccs3)cc12,36.7% (inactive)
2,CNC(=O)c1cc(Oc2ccc3nc(NC(=O)c4cccc(C(F)(F)F)c4)sc3c2)ccn1,101% (inactive)
3,O=[N+]([O-])c1ccc(-c2nnc(SCc3ccc(O)c4ncccc34)o2)cc1,17.3% (inactive)
4,COc1ccc([C@H]2[C@H](O)C(=O)N2c2cc(OC)c(OC)c(OC)c2)cc1Cl,74.4% (inactive)
5,COc1ccc2c(c1)c(-c1nnc(N)nc1-c1cn(C)c3ccccc13)cn2C,91.3% (inactive)
6,CS(=O)(=O)c1nccc(-c2c(-c3ccc(F)c(OCCc4ccccc4)c3)nc3sccn23)n1,98.4% (inactive)
7,COc1ccc(-c2nn(-c3ccccc3)cc2/C=C/C(=O)c2ccc(NC(=O)CCCCCCC(=O)NO)cc2)cc1,97.5% (inactive)
8,C=C1C(=O)O[C@@H]2C[C@@H](C)[C@H](OC)CC(=O)[C@](C)(OC(C)=O)C[C@H](OC(=O)/C(C)=C\C)[C@@H]12,82.3% (inactive)
9,Cc1ccccc1NC1CC(=O)N(c2ccc(Cl)cc2Cl)C1=O (stereo not given),97.5% (inactive)
10,CCNCCCn1c2c(c3cc(OC)c(OC)cc3c1=O)C(=O)c1cc(OC)cnc1-2,6.87% (active)
11,Nc1nc(-c2cccc([N+](=O)[O-])c2)c(N=Nc2ccccc2[N+](=O)[O-])s1,-2.02% (active)
12,CC(C)=CCc1c(O)c(CC=C(C)C)c2c(c1O)C(=O)C1=C[C@@H]3C[C@H]4C(C)(C)O[C@@](C/C=C(\C)C(=O)O)(C3=O)[C@@]14O2,33.2% (inactive)
13,CCOC(=O)CC(=O)CSC1=NC2C(NN1)N(C)C(=O)N2C (stereo not given),88.9% (inactive)
14,CCCCSc1nnc(-c2ccc(-c3ccc(Cl)cc3)nc2C)o1,102% (inactive)
15,O=C(C[n+]1ccnc2ccccc21)c1ccc(O)c(O)c1,46.6% (inactive)
16,COc1ccc2c(C3=C(c4c[nH]c5ccccc45)C(=O)N(O)C3=O)coc2c1,114% (inactive)
17,O=C(NCCCNc1cc(-c2cn(-c3ccccc3)nc2-c2cccc(O)c2)ccn1)Nc1cccc(C(F)(F)F)c1,38.9% (inactive)
18,CCN(CC)CCCC(C)NCC(=O)NC(c1ccc2c(c1)OCO2)c1cc(Cl)c2cccnc2c1O (stereo not given),11.5% (inactive)
19,COc1ccc(C2CC(c3ccc(Nc4nc(NCCO)nc(Nc5ccc(Cl)cc5)n4)cc3)=Nc3c(N)nc(N)nc3N2)cc1 (stereo not given),66.9% (inactive)
20,CS(=O)c1nccc(-c2c(-c3ccc(F)c(OCc4ccccc4)c3)nc3sccn23)n1 (stereo not given),102% (inactive)
